In this assay the target is histone methyltransferase SET domain containing 2 (SETD2) (Homo sapiens, UniProt Q9BYW2). The assay can be described thus: primary screen, binary call; higher = more effect of the substance. How it is done: The Chemiluminescence assay evaluates SETD2 specific tri -methylation activity towards histone H3K36. The kit consist s of recombinant SETD2, S-adenosylmethionine and a specific H3K36me3 antibody and was performed according to the manufacturer’s protocol (Catalo g- No. 52060, https://bpsbioscience.com/setd2 -chemiluminescent-assay-kit-52060). Values were blank corrected and normalized . Enzymatic activities were calculated relative to the positive control of the kit (full enzymatic activity) and to the known SET doma in inhibitor Sinefungin28 used as negative control (complete enzymatic activity inhibition). Compounds used were diluted in DMSO.
Chain of histone methyltransferase SET domain containing 2 (SETD2) (Q9BYW2 whole entry, looked up, the tested form may be a part): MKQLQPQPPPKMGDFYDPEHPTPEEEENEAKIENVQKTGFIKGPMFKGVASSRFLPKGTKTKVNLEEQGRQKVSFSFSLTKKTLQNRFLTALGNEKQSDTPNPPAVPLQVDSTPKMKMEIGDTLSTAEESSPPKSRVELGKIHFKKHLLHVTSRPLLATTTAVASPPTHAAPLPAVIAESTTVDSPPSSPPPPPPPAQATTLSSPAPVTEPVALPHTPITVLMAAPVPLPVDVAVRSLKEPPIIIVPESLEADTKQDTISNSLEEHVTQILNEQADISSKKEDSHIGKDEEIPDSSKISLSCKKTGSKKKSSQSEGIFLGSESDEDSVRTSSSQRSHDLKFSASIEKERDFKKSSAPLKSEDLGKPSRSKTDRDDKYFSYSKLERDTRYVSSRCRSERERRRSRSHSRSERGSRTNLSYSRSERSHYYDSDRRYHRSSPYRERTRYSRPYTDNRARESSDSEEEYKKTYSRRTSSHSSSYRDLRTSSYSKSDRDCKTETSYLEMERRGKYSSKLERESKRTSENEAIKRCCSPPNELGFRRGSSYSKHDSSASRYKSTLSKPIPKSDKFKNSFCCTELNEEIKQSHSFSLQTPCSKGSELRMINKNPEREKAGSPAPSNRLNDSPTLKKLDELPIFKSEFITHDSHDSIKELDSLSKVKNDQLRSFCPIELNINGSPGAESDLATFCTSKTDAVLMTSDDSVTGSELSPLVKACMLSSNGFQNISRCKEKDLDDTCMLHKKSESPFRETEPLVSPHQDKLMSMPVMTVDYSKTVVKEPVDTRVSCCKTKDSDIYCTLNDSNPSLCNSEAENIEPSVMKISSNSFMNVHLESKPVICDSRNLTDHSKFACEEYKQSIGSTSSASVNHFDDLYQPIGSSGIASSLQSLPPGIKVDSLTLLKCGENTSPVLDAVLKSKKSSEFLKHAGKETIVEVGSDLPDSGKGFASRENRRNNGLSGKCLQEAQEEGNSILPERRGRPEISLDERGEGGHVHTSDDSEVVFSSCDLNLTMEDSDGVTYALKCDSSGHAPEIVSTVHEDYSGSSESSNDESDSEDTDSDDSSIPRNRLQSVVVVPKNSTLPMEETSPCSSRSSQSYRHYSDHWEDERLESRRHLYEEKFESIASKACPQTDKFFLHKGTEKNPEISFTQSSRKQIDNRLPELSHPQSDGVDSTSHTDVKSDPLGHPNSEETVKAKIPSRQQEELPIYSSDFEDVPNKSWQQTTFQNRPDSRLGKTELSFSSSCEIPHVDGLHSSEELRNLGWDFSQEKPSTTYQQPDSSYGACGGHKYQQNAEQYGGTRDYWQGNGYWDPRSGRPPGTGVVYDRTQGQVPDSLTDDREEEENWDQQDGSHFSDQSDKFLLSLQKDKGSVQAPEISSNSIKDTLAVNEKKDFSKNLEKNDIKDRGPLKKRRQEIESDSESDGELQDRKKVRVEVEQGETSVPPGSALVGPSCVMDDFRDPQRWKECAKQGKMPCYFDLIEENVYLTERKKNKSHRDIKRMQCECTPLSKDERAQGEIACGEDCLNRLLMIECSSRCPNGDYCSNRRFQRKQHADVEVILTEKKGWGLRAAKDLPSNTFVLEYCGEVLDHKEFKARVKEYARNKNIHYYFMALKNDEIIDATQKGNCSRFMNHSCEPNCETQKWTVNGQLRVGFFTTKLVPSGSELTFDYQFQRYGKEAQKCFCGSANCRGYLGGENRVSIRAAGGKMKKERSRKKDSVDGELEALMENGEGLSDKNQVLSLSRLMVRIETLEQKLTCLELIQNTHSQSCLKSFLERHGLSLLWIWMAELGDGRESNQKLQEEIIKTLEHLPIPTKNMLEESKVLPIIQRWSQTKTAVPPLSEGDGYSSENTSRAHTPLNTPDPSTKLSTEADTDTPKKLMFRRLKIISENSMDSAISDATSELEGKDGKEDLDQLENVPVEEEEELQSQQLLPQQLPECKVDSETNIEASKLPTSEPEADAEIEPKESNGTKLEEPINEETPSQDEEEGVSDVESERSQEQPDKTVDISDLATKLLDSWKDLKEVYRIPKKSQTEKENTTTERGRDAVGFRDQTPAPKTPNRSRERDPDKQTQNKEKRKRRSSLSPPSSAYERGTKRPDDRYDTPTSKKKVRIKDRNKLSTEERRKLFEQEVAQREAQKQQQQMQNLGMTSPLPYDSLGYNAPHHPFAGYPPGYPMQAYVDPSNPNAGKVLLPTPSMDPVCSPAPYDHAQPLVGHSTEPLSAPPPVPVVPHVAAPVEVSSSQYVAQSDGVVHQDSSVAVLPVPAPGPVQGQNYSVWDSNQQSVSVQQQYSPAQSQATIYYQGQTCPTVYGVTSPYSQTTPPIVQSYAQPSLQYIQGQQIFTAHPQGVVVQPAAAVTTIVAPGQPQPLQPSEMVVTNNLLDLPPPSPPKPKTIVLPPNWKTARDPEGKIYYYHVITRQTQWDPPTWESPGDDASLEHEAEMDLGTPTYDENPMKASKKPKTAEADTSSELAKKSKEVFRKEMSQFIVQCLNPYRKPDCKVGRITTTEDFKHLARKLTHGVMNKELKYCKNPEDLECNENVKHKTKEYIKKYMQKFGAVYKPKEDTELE
With `CC(=O)c1sc(-c2ccc(O)cc2)nc1C`, the SETD2 is 0 (inactive).
As for `O=C(O)C1CCN(c2ncccn2)CC1`, the figure is 0 (inactive); as for `O=C1CSC(Nc2ccc(F)cc2)=N1`, 0 (inactive).
The same measure for `CC1CCc2sc(C(=O)O)cc2C1` (stereo not shown): 1 (active).
The same measure for `Fc1ccc2c(C3CCNCC3)c[nH]c2c1`: 0 (inactive); for `Nc1ccc(SC(F)F)cc1`: 0 (inactive).
With `CS(=O)(=O)c1ccc(N2CCNCC2)cc1`, the SETD2 is 0 (inactive).
As for `Oc1nnc(-c2ccccc2)o1`, the SETD2 was 0 (inactive).
The same measure for `Brc1ccc(-c2ccon2)cc1`: 0 (inactive).
As for `CC1(C)OC(=O)c2cc(Br)c(O)cc2O1`, the figure is 0 (inactive).
Regarding `NC(c1ccccc1)c1ccccc1`, the SETD2 was 0 (inactive).
Regarding `Oc1cnc(-c2ccccc2)nc1`, the SETD2 is 0 (inactive).
Turning to `CC1C(=O)NC(=O)N1c1ccc(Cl)cc1` (stereo not shown), the SETD2 is 0 (inactive).
As for `O=C1NC2(CCCC2)Nc2ccccc21`, the figure is 0 (inactive); as for `C1=C[C@H]2O[C@@H]1c1ccccc12`, 0 (inactive).
On to `O=C1CNCCN1c1ccccc1`, for which the SETD2 was 0 (inactive).
Turning to `CCN(CC)c1cccc(C)c1`, the SETD2 is 0 (inactive).
The same measure for `COc1ccc(C2=CCNCC2)cc1`: 0 (inactive); for `O=C(c1ccncc1)N1CCNCC1`: 0 (inactive).
On to `CCc1ccc(NC2=NCCCS2)cc1`, for which the SETD2 is 0 (inactive).
Regarding `O=C1CCN(c2ccncc2)CC1`, the SETD2 is 0 (inactive).
The same measure for `NCC1(c2ccccc2)CCOCC1`: 0 (inactive); for `Oc1ccc(C2CCNCC2)cc1`: 0 (inactive).
As for `c1cnc2c(c1)NCCC2`, the figure is 0 (inactive); as for `O=c1[nH]ncc2c1oc1ccccc12`, 0 (inactive).
The same measure for `O=C(CN1CCCC1)c1ccccc1Cl`: 0 (inactive); for `Cc1cc(-c2ccccc2)n[nH]1`: 0 (inactive).
Consider `Nc1nnc(-c2cccs2)[nH]1`, for which the SETD2 is 0 (inactive).
The same measure for `NC(=O)N1CCC(C(=O)O)CC1`: 0 (inactive).
As for `c1ccc2oc(C3CCCNC3)nc2c1` (stereo not shown), the figure is 0 (inactive).
As for `Nc1ccc(-c2ccccc2)cc1C(=O)O`, the figure is 0 (inactive); as for `O=C1CCCc2occc21`, 0 (inactive); as for `COC(=O)c1c(C)nc(C2CC2)[nH]c1=O`, 0 (inactive).
On to `CCc1nccn1CC(=O)O`, for which the SETD2 is 0 (inactive).
As for `O=c1ccc2c([nH]1)CCCC2`, the figure is 0 (inactive); as for `Cc1ccc(C)n1Cc1ccccc1Cl`, 0 (inactive).
The same measure for `O=C1NC(=O)/C(=C\c2cccs2)N1`: 1 (active); for `c1ccc(-c2ccncc2)cc1`: 0 (inactive).
The same measure for `CCCN1C(=O)CC(=O)NC1=S`: 0 (inactive); for `COc1ccccc1CC1CCNCC1.Cl`: 0 (inactive).
